PubChem BioAssay AID504339 (National Center for Advancing Translational Sciences (NCATS), 2011)
Screen size: about 390,000 compounds; about 17,000 (4.4%) were called active. Inconclusive results (about 8%) are left out. The entries come from a sample that favours actives as a whole. A call without a number means that no potency is given here. Values without a mark were called inactive. Calls follow the shape of the dose curve; as a rule, active = well fitted inhibition curve with a large enough effect; inconclusive = small, poorly fitted or top-dose-only effect; inactive = no such curve, though single readings can be large or run the other way.

These molecules were tested against Lysine-specific demethylase 4A (Homo sapiens) (UniProt O75164) (assay: qHTS Assay for Inhibitors of JMJD2A-Tudor Domain). Details: AlphaScreen JMJD2A-Tudor / H3K4me3 peptide binding; series mostly up to 114 µM.
Description: JMJD2A is a jumonji-domain-containing lysine demethylase that uses Fe(II) together with 2-OG to effect oxidative demethylation of histones. Methylation is one of many […] modification that affect epigenetic transcription. […] It is proposed that the functions of JmjD2A binding to the histones, is to maintain marks after they are installed and to spread the modifications by […], establishing a self-propagating cycle for rapid methylation over a large area of chromatin. […] Thus, small molecule targeting of the JMJD2A-tudor domain interaction with its target methylhistone mark is expected to enable sophisticated experiments probing the fine regulatory pathways leading to selective demethylation of a given methyllysine locus based on the methylation state of adjacent histone marks. A quantitative high throughput AlphaScreen has been developed to identify small molecule inhibitors based on a protocol published by NCGC and SGC [4].
Although AlphaScreen has significant advantages with its utility in a variety of epigenetic target assays, the primary screening data provided in this deposition should be used with caution due to the prevalence of screening artifacts. The top compound concentration tested was high (>100uM) in this assay, which increases number of actives and potential artifacts. An AlphaScreen counterscreen is highly recommended to be run against any putative actives to eliminate non-specific artifacts. Alternatively, one can use other AlphaScreen assays in PubChem to filter out promiscuous hits.
[1] Lee, J. et al. Distinct binding modes specify the recognition of methylated histone H3K4 and H4K20 by JMJD2A-tudor. Nat Struct Mol Biol. 15(1); 109-11. 2008. PMID: 18084306
[2] Yasgar, et al. Compound Management for Quantitative High-Throughput Screening. JALA. 2008 Apr;13(2):79-89. PMID: 18496600
[3] Inglese, et al. Quantitative high-throughput screening: a titration-based approach that efficiently identifies biological activities in large chemical libraries. Proc Natl Acad Sci. 1;103(31):11473-8. 2006. PMID: 16864780
[4] Quinn et al. A homogeneous method for investigation of methyl-dependent protein-protein interactions in epigenetics. Nucleic Acids Res., 38(2):e11. 2010. PMID: […]
[5] Baell,Holloway. New substructure filters for removal of pan assay interference compounds (PAINS) from screening libraries and for their exclusion in bioassays. J Med Chem. 53(7):2719-40. 2010. PMID: 20131845
NIH Molecular Libraries Probe Production Network [MLPCN]
NIH Chemical Genomics Center [NCGC]
Structural Genomics Consortium (SGC)
To each well of a 1,536w plate, 2ul of JMJD2A-Tudor (final 100nM) and 1ul biotinylated histone peptide methylated at Lys4 [b-H3(1-18)K4me3] (final 50nM) were added in 1x PBS buffer, pH 7.4, containing 0.01% Tween-20, using a nanoliter dispenser. Formation of a protein-peptide complex proceeded at room temperature for 30 min. A Kalypsys pin-tool transferred 23nl of library compound solution in DMSO to each well. Following a 30 min incubation of the protein-peptide complex with compounds at room temperature, a mixture of 40 µg/mL each streptavidin-coated donor and nickel chelate acceptor AlphaScreen beads (final 10 µg/mL) was added in a 1ul dispense for a final volume of 4ul, followed by a brief centrifugation (1000 rpm, 1 min). Plates were incubated protected from the light for 20 min at room temperature. Microplates were then read on an EnVision multilabel plate reader using the 1,536 plate HTS AlphaScreen aperture (excitation time 80 ms, measurement time 240 ms).
Also: nearly all actives have a fitted effect of over 50% in size.
Potency is read from the fitted curve at half-maximal effect.

Sequence of Lysine-specific demethylase 4A (Homo sapiens) (O75164 whole entry, looked up, the tested form may be a part): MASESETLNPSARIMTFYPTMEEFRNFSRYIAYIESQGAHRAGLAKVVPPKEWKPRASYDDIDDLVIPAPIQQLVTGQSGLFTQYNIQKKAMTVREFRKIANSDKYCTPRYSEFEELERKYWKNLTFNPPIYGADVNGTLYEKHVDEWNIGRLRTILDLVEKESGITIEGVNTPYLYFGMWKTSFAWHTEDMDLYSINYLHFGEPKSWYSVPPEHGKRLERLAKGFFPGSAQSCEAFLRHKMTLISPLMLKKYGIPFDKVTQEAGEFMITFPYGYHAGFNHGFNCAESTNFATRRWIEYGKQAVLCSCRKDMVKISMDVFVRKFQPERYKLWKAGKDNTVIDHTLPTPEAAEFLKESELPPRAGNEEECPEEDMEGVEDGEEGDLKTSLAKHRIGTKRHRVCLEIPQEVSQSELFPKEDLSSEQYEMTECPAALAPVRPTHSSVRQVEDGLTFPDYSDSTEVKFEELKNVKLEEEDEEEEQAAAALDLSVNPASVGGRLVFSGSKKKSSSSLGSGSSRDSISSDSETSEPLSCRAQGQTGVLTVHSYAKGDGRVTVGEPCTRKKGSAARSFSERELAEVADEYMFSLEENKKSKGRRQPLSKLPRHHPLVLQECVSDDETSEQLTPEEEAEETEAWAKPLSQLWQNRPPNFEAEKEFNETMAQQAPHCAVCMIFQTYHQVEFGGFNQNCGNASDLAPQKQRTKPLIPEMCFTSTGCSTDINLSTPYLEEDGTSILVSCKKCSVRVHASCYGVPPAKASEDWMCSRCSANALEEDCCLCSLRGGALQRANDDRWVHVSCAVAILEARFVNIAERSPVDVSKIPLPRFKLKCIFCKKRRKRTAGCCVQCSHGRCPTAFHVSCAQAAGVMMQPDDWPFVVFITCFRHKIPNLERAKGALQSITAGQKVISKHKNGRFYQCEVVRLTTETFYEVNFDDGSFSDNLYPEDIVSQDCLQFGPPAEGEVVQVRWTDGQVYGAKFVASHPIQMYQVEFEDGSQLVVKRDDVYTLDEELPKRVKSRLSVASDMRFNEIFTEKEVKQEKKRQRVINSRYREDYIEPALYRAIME

Compound	Potency	activity change, negative = inhibition
COc1cccc(/C=N\NC(=O)C2=NNC(=O)C2C)c1O (configuration not stated)	56.2 µM (active)	–
N=c1c2c3c(sc2ncn1CCCN1CCOCC1)CCCCC3	inactive	–
Cc1ccc(NC(=O)Cn2cnc3nc4c(cc3c2=O)CCCC4)cc1Cl	inactive	–
CCc1ccccc1OCCSc1nc(-c2cccs2)nc2cc(=O)[nH]n12	inactive	–
OC(COc1ccc(CN2CCSCC2)cc1)CN1CCCCC1 (configuration not stated)	inactive	–
CCOCCCNCc1ccc(OCc2ccc(F)cc2)c(OC)c1	inactive	–
CCCCOc1ccc(C(C)(O)CCN2CCOCC2)cc1 (configuration not stated)	inactive	–
CCC(C)(C)n1nnnc1C(c1ccc(OC)c(OC)c1)N1CCN(C(=O)c2ccco2)CC1 (configuration not stated)	79.4 µM (active)	–
O=C(NCCS(=O)(=O)N1CCN(c2ccc(F)cc2)CC1)c1ccccc1Br	inactive	–
C#CCOCCOCCOCCNc1nc(N2CCN(C(=O)C(Cc3ccc(O)cc3)n3cc(C(N)CC(C)C)nn3)CC2)nc(N2CCN(C(=O)C(Cc3ccc(O)cc3)n3cc(C(N)C(C)CC)nn3)CC2)n1 (configuration not stated)	50.1 µM (active)	–
Cc1cc(C)cc(NC(=O)Cc2csc(C)n2)c1	inactive	–
O=C(CN1CCCCCC1)Nc1ccc(Br)cc1Br	inactive	–
Cc1ccc(Nc2nc(Cl)c(C=O)s2)cc1	inactive	–
C=CS(=O)c1sc(Cl)c(N2CCOCC2)c1[N+](=O)[O-] (configuration not stated)	50.1 µM (active)	–
C=CCn1c(SCC(=O)NC23CC4CC(CC(C4)C2)C3)nc(O)cc1=O	inactive	–
C/C=C/c1ccc(OCCOc2ccc(C=O)cc2OC)c(OC)c1	inactive	–
Cc1cc(C)cc(NC(=O)CSc2nc3nccnc3c(=O)n2CCc2c[nH]c3ccccc23)c1	inactive	–
CCOc1ccccc1NC(=O)Cn1c(=O)n(Cc2ccco2)c(=O)c2sc3ccccc3c21	inactive	–
COc1ccccc1C1C(C(=O)N2CCCCC2)=C(C)Nc2nc3ccccc3n21 (configuration not stated)	inactive	–
CCS(=O)(=O)N1CCc2cc(C(=O)NCc3ccc(C)cc3)ccc21	inactive	–
CC1CCCN(c2cc3c(cc2F)c(=O)c(S(=O)(=O)c2cccc(Cl)c2)cn3Cc2ccccc2)C1 (configuration not stated)	inactive	–
CCOc1ccccc1NC(=O)CCS(=O)(=O)c1cccc2nsnc12	inactive	–
COc1ccc(OC)c(-n2nnc3c(sc4nc(C)c(Br)c(C)c43)c2=O)c1	inactive	–
CCOc1cc2[nH]c(=S)n(CCCN3CCCC3=O)c(=O)c2cc1OCC	22.4 µM (active)	–
Cc1csc2nc(COC(=O)c3ccc(NC(=O)COc4ccccc4F)cc3)cc(=O)n12	inactive	–
COCCNC(=O)CSc1c(C)cnc2c1c(=O)n(C)c(=O)n2C	inactive	–

Compound	Potency	activity change, negative = inhibition
Cc1ccc(C(=O)O)cc1-c1ccc(/C=C2\SC(=O)N(CC(=O)Nc3ccc4c(c3)OCO4)C2=O)o1	35.5 µM (active)	–
CCOC(=O)c1ccc(NC(=O)C2CC(=O)N(c3ccc(C(C)C)cc3)C2)cc1 (configuration not stated)	inactive	–
COCCn1c(CCC(=O)Nc2cc(C)ccc2C)nc2cccnc21	inactive	–
COC(=O)c1ccccc1NC(=O)Cn1c(=O)n(-c2cccc(C(F)(F)F)c2)c(=O)c2c(C)c(C)sc21	inactive	–
COc1cc(NS(=O)(=O)c2cccs2)cc(OC)c1	inactive	–
Cc1c(Br)c([N+](=O)[O-])nn1CC(=O)N1CCN(Cc2ccccc2)CC1	inactive	–
CCOC(=O)c1ccc(NC(=O)CCn2cnnn2)cc1	inactive	–
O=C(c1cccc(Cl)c1)N1CCN(Cc2ccccc2)CC1	inactive	–
CCOc1ccc(C(=O)CCN2CCOCC2)cc1	inactive	–
CS(=O)(=O)c1ccc2c(c1)SC1=NC(=O)/C(=C/c3ccco3)C(=N)N12	inactive	–
CSc1ccc(C2c3c(oc4ccccc4c3=O)C(=O)N2CCCN2CCOCC2)cc1 (configuration not stated)	inactive	–
Cc1cccc(NC(=O)c2cc3c(C)nn(-c4ccccc4)c3s2)c1	inactive	–
O=C1C[C@@H](c2ccc3ccccc3c2)N1S(=O)(=O)c1ccccc1[N+](=O)[O-]	inactive	–
COc1ccc(C/C(C)=N/NC(=O)c2ccncc2)cc1	10 µM (active)	–
Cc1cc(NC(=O)CCN2CCN(Cc3ccccc3)CC2)ccc1Br	inactive	–
O=C(Nc1nnc(S(=O)(=O)N2CCCc3ccccc32)s1)c1cccc(F)c1	50.1 µM (active)	–
CSc1ccc(CCNC(=O)c2cc(C)nc3c2c(C)nn3-c2cccc(F)c2)cc1	inactive	–
CCOc1ccc(-c2nnn(CC(=O)N3CCN(c4ccc(OC)cc4)CC3)n2)cc1OCC	inactive	–
CCOC(=O)C1Sc2[nH]c(=O)sc2C(c2ccc(Cl)cc2)C1C(=O)OCC (configuration not stated)	50.1 µM (active)	–
Cc1cccc(C(=O)N2c3nc(-c4ccco4)nn3C3(CCCCC3)[C@@H]3CCCC[C@@H]32)c1	inactive	–
CC1=NNC(=O)C1CCC(=O)N/N=C(\C)c1ccc(Cl)cc1 (configuration not stated)	inactive	–
Cc1cccc(NC(=O)CSc2nc3c([nH]c4ccccc43)c(=O)n2-c2cc(C)cc(C)c2)c1	inactive	–
O=C(Nc1ccc(Oc2ccccc2)cc1)C1CCN(S(=O)(=O)c2ccc(Cl)cc2)CC1	inactive	–
CN(CC#CCC(c1ccccc1)c1ccccc1)C(C)(C)C	inactive	–
COC(=O)c1c(NC(=O)c2c(Cl)cnn2C)sc(C)c1C	inactive	–
CCCNC(=O)C1CCC(Cn2c(=O)c3sccc3n(Cc3ccccc3F)c2=O)CC1 (configuration not stated)	inactive	–

Compound	Potency	activity change, negative = inhibition
COc1cc(OC)c2c(c1C(CCN1CCCCC1)c1ccc(N(C)C)cc1)OC(=O)CC2c1ccc(N(C)C)cc1 (configuration not stated)	35.5 µM (active)	–
COc1ccc(N2C(=O)CS(=O)(=O)C23C(=O)N(Cc2ccc(C)cc2)c2ccccc23)cc1Cl (configuration not stated)	inactive	–
CCCn1ccc2c(OCC(=O)NCc3ccc(F)cc3)cccc2c1=O	inactive	–
COc1ccccc1C(=O)N(Cc1ccc(C)o1)C1CCS(=O)(=O)C1 (configuration not stated)	inactive	–
CCn1c2c(c(=O)n3ncc(C(=O)N4CCN(c5ccccc5)CC4)c13)CN(Cc1ccc(OC)cc1)CC2	inactive	–
COc1ccc(Nc2ncc(F)c(N3CCOCC3)n2)cc1	inactive	–
CC(=O)N1CCc2cc(Br)cc(S(=O)(=O)CCC(=O)NCCc3ccc(Cl)cc3)c21	inactive	–
COc1ccc(S(=O)(=O)c2c(Nc3cccc(Cl)c3)sc(C(=O)c3ccccc3)c2N)cc1	inactive	–
CCN(CC)CCCSc1nc2ccccc2s1	28.2 µM (active)	–
O=S(=O)(NCCc1ccccc1)c1ccccc1	inactive	–
CCCCOc1ccc(CNC(=O)c2ccc3c(c2)N(C)C(=O)C2CCCCN32)cc1 (configuration not stated)	inactive	–
CCOc1ccc(N(C)Cc2cc(=O)oc3ccc(OC)cc23)cc1	14.1 µM (active)	–
Cc1cc(NS(=O)(=O)c2ccc3oc(=O)c4ncn(C)c4c3c2)ccc1Br	inactive	–
COc1ccc(S(=O)(=O)c2c(Nc3ccc(C)cc3)sc(C(=O)c3ccc(C)cc3)c2N)cc1	inactive	–
COc1cccc(NC(=O)c2nn(C34CC5CC(CC(C5)C3)C4)cc2[N+](=O)[O-])c1	inactive	–
Cc1cccc(C)c1-n1ncc(C(=O)NCCCN2CCCCC2)c1C1CCN(C(=O)OC(C)(C)C)CC1	inactive	–
Clc1ccc(CN2CCCCCC2)cc1Cl	3.98 µM (active)	–
CC(C)Cn1c(C2CC(=O)N(c3ccccc3Cl)C2)nc2ccccc21 (configuration not stated)	inactive	–
Cc1cc(/C=N/n2cnnc2)c(C)n1-c1ccc2ncccc2c1	inactive	–
Cc1ccc2c(c1)-c1c(cnn1CC(=O)Nc1ccccc1C#N)CO2	inactive	–
COc1ccc(N2CCN(C(=O)c3c(C)oc4nc(C)nc(N5CCCC5)c34)CC2)cc1	inactive	–
CCn1cc(C(=O)NCCc2ccccc2)c(=O)c2cc(S(=O)(=O)N3CCCCCC3)ccc21	inactive	–
COc1ccccc1CNc1ccc(-c2nc(-c3ccccc3C)no2)cc1[N+](=O)[O-]	inactive	–
COc1ccccc1OCc1nnc(SCC(N)=O)n1-c1ccccc1	inactive	–
Cc1ccc(CCNC(=O)c2ccc3c(c2)nc2n3CCC(C)C2)cc1 (configuration not stated)	inactive	–
Cc1nn(CC(=O)NCCc2ccccc2)c(=O)c2c1sc1ccccc12	inactive	–

Compound	Potency	activity change, negative = inhibition
O=C(NC(c1ccco1)c1cc(Cl)c2cccnc2c1O)c1ccccc1 (configuration not stated)	inactive	–
CCOc1ccc(CNCc2c(C(=O)O)c(C)n(Cc3cccc(OC)c3)c2C)cc1OC	inactive	–
O=S(=O)(NCCS(=O)(=O)N1CCN(c2ccccc2)CC1)c1ccc(Cl)cc1	inactive	–
S=c1[nH]ccn1-c1ccc(Cl)cc1	10 µM (active)	–
CN(C(=O)CSc1nc2ccc(NC(=O)COc3ccccc3)cc2s1)c1ccccc1	inactive	–
CCS(=O)(=O)c1nc(S(=O)(=O)c2ccc(C)cc2)c(NCc2ccc(Cl)cc2)s1	inactive	–
C[n+]1ccc(/C=C/c2c[nH]c3ccccc23)cc1	inactive	–
O=C(CN1CCCCCC1)Nc1c(Cl)cc(Cl)cc1Cl	inactive	–
O=C(NC1=CC(=O)c2ccccc2C1=O)c1ccccc1	20 µM (active)	–
CC(C)(C)c1ccc(C(=O)NCC(c2ccco2)S(=O)(=O)c2ccc(F)cc2)cc1 (configuration not stated)	inactive	–
COc1ccc(CCNc2nc(-c3ccc(F)cc3)cc(C(F)(F)F)n2)cc1OC	inactive	–
Cc1ccccc1NC(=O)c1c(NC(=O)c2ccccc2F)sc2c1CCC(C)C2 (configuration not stated)	inactive	–
Cc1ccc2oc3c(c(=O)c2c1)C(c1ccc([N+](=O)[O-])cc1)N(CCCN1CCOCC1)C3=O (configuration not stated)	inactive	–
COc1ccc(-c2nc3ccccc3o2)cc1NC(=O)c1cc([N+](=O)[O-])ccc1N1CCOCC1	inactive	–
COc1ccc(OC)c(Nc2nc(-c3ccc(O)c(O)c3)cs2)c1	10 µM (active)	–
COCCCNC(=O)c1c(NC(=O)c2cc(=O)c3cc(C)c(C)cc3o2)sc2c1CCCC2	inactive	–
CCC(CO)Oc1cc(NC(=O)c2ccc(Cl)cc2)c2ncn(C(C)C)c2c1 (configuration not stated)	inactive	–
S=c1[nH]nc(-c2ccco2)n1/N=C/c1ccc(Br)s1	28.2 µM (active)	–
COc1ccc(/C=C2/C(=O)N(c3ccccc3)N=C2C)c(OC)c1	15.8 µM (active)	–
O=C(NCc1ccccc1)c1ccc2c(c1)nc1n2CCCCC1	inactive	–
COc1ccc(S(=O)(=O)NCC(c2ccc(N(C)C)cc2)N2CCc3ccccc32)cc1OC (configuration not stated)	22.4 µM (active)	–
CCn1c(/C=C/c2ccc([N+](=O)[O-])o2)nc2ccccc2c1=O	–	-16.8% [at 57.1 µM]
CCOc1ccc(NC(=O)Nc2cc(C)on2)cc1	inactive	–
CCOc1cccc2c1N[C@@H](c1ccc(C(=O)O)cc1)[C@H]1CC=C[C@@H]21	22.4 µM (active)	–
